Consider 40 compounds from PubChem BioAssay (EPA / NIEHS).

Structures are written as SMILES. Records with an inconclusive call do not appear. Active and inactive are the calls of the source. The calls were made as follows: active = hit-call score of the fitted dose curve at least 0.9, where 1 is the maximum; inconclusive = response in the unintended direction; inactive = score below 0.9.

The target of this assay is human RAR-related Orphan Receptor beta (RORb), RORB (gene 6096) (UniProt Q92753). The experiment in a line: ATG_RORb_TRANS: Attagene TRANS-FACTORIAL HepG2 Assay for human RAR-related Orphan Receptor beta (RORb) (AID 2283010). How it is done: ATG_TRANS is a cell-based, multiplexed-readout assay that uses HepG2, a human liver cell line, with measurements taken at 24 hours after chemical dosing in a 24-well plate.ATG_RORb_TRANS is one of 30 assay component(s) measured or calculated from the ATG_TRANS assay. It is designed to make measurements of mRNA induction, a form of inducible reporter, as detected with fluorescence intensity signals by Reverse transcription polymerase chain reaction (RT-PCR) and Capillary electrophoresis technology.Data from the assay component ATG_RORb_TRANS was analyzed into 1 assay endpoint. This assay endpoint, ATG_RORb_TRANS, was analyzed in the positive analysis fitting direction relative to DMSO as the negative control and baseline of activity. Using a type of inducible reporter, measures of mRNA for gain-of-signal activity can be used to understand the reporter gene at the transcription factor-level as they relate to the gene RORB. Furthermore, this assay endpoint can be referred to as a primary readout, because this assay has produced multiple assay endpoints where this one serves a reporter gene function. To generalize the intended target to other relatable targets, this assay endpoint is annotated to the nuclear receptor intended target family, where the subfamily is orphan.
Chain of human RAR-related Orphan Receptor beta (RORb), RORB (gene 6096) (Q92753 whole entry, looked up): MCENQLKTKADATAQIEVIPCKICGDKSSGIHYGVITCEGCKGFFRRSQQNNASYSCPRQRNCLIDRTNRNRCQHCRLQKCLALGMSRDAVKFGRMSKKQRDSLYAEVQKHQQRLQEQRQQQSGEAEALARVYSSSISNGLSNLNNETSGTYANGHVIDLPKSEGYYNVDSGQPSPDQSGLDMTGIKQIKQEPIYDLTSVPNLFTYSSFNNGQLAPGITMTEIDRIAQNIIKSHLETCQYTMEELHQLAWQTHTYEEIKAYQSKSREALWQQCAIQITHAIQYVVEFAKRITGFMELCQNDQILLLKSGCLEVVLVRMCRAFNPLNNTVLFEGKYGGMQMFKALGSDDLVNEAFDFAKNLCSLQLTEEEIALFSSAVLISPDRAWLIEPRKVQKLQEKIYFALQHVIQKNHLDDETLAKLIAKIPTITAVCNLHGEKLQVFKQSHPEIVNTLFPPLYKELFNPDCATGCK
Human liver HepG2 cells are transiently transfected with multiple reporter transcription units (MRTUs) in 6-well plates using FuGene 6 reagent (Roche; 3 ml FuGene/1 mg DNA). The MRTU constructs are regulated by a cis-regulating element (promoter). […] A major difference between the CIS and TRANS system is that in CIS activities of endogenous TFs are measured, whereas the TRANS assay evaluates changes in activities of exogenous, chimeric NR-Gal4 proteins. […] At the end of 24 hour incubation, total RNA was isolated using TriZol reagent (Invitrogen). The isolated RNA is then reverse-transcribed using oligo(dT) primer and Mo-MLV reverse transcriptase (Invitrogen) with DNAse I (Ambion) treatment for 30 min. The one-tenth of the produced cDNA was amplified by PCR using Taq DNA polymerase (Invitrogen) and two reporter sequence-specific primers. The PCR products were fluorescently labeled by primer extension with 6-arboxyfluorescein (6-FAM) 5'-labeled reporter sequence-specific primer (2 min at 95 C, 20 s at 68 C and 10 min at 72 C) and these products were digested with 5U of HpaI (New England Biolabs) for 2h at 37 C. The fragments were purified using Qiaquick PCR columns (Qiagen), analyzed on an ABI 3130xL genetic analyzer (Applied Biosystems) with peak positions identified by using a set of X-rhodamine (ROX)-labeled MapMarker1000 molecular weight standards (BioVentures). The raw capillary electrophoresis data was processed using Attagraph software (Attagene).
Take `COCCOC(=O)c1ccccc1C(=O)OCCOC`: the result was inactive. For `Cc1ccc(S(=O)(=O)Oc2ccc(N=Nc3ccc(-c4ccc(N=Nc5c(O)ccc6cc(S(=O)(=O)O)cc(S(=O)(=O)O)c56)c(C)c4)cc3C)cc2)cc1` the value was “inactive”. Turning to `Oc1c(Cl)cc(Cl)c(Cl)c1Cc1c(O)c(Cl)cc(Cl)c1Cl`, the outcome was inactive. Turning to `CCCCCCCCCCCCS(=O)(=O)Cl`, the result was inactive. For `C[Si]1(C)O[Si](C)(C)O[Si](C)(C)O1` the value was “inactive”; for `CC(C)(N=C=O)c1cccc(C(C)(C)N=C=O)c1`, “inactive”.

On to `O=C(CS)OCCOC(=O)CS`, for which the compound was classed as inactive.

For the compound `Nc1ccc(NCCO)c([N+](=O)[O-])c1`, the compound was classed as inactive. On to `NCCNc1cccc2ccccc12`, for which the compound was classed as inactive.

In the case of `Cc1occc(=O)c1OC(=O)C(C)C`, the outcome was inactive. In the case of `CC(C)CCOC(=O)c1ccccc1`, the outcome was inactive. Under `CCOc1ccc(NC(=O)CC(C)=O)cc1` stands “inactive”; under `O=C1OC2(c3ccccc31)c1ccc(O)c(Br)c1Oc1c2ccc(O)c1Br`, “inactive”.

For the compound `Nc1ccc2cc(S(=O)(=O)O)cc(O)c2c1N=Nc1ccccc1C(F)(F)F`, the result was inactive. For `CSCCC=O` the value was “inactive”; for `[O-]n1ccccc1=S.[O-]n1ccccc1=S.[Zn+2]`, “inactive”. For `Clc1cc(Cl)c(-c2c(Cl)c(Cl)cc(Cl)c2Cl)cc1Cl` the value was “inactive”; for `c1ccc2[nH]cnc2c1`, “inactive”; for `COc1ccccc1[N+](=O)[O-]`, “inactive”. For `C[C@H](CCC(=O)NCC(=O)O)[C@H]1CC[C@H]2[C@@H]3[C@H](O)C[C@@H]4C[C@H](O)CC[C@]4(C)[C@H]3C[C@H](O)[C@]12C` the value was “inactive”; for `O=C(O)COCC(=O)O`, “inactive”; for `CN(C)C(=S)SC(=S)N(C)C`, “inactive”.

In the case of `C[Si](C)(C)O[Si](C)(C)C`, the result was inactive. Under `O=CN1CCOCC1` stands “inactive”; under `COc1ccc(OC)c(N=Nc2c(O)ccc3ccccc23)c1`, “inactive”; under `C1CCCCC1`, “inactive”.

`CC1=NN(c2ccc(S(=O)(=O)O)cc2)C(=O)C1`: the outcome was inactive. Take `O=C(O)c1cc(C(=O)O)cc([N+](=O)[O-])c1`: the result was inactive.

As to `CC(C)CC(C)CC(O)CC(C)C` (stereo not given), the result was inactive. For `COC(=O)c1cccnc1` the value was “inactive”; for `C[C@H]1O[C@@H](O[C@H]2[C@@H](O)C[C@H](O[C@H]3[C@@H](O)C[C@H](O[C@H]4CC[C@@]5(C)[C@H](CC[C@@H]6[C@@H]5C[C@@H](O)[C@]5(C)[C@@H](C7=CC(=O)OC7)CC[C@]65O)C4)O[C@@H]3C)O[C@@H]2C)C[C@H](O)[C@@H]1O`, “inactive”; for `CC(=O)CC(=O)Nc1ccccc1`, “inactive”.

As for `O=c1c(O)c(-c2ccc(O)cc2)oc2cc(O)cc(O)c12`, the outcome was inactive. For `O=P(O)(O)O` the value was “inactive”; for `CCCCC(CC)COC(=O)c1ccc(O)cc1` (stereo not given), “inactive”; for `C=C(C#N)C(=O)OCC`, “inactive”. `C#CC(C)(O)CC(C)C` (stereo not given): the call was inactive. For `C=CCN(CC=C)CC=C`, the compound was called inactive. `CC(C)NCC(O)COc1ccc(CC(N)=O)cc1` (stereo not given): the outcome was inactive. For `CN(C)CCOC(C)(c1ccccc1)c1ccccn1` (stereo not given) the value was “inactive”.
